A number with no mark means an inactive call. Results filed as inconclusive are left out. A call without a number means that no potency is given here. Active and inactive are the calls of the source. Unless noted, calls follow the shape of the dose curve; as a rule, active = well fitted curve in the direction sought with a large enough effect; inconclusive = small, poorly fitted or top-dose-only effect, or another doubt; inactive = no such curve, though single readings can be large; an effect the other way counts as inactive or inconclusive.
Tests used:
Hek293T = assay: Primary qHTS to identify gynecologic anti-cancer compounds using libraries of approved drugs and bioactive compounds (AID 1345084); details: Gynecologic cancer cell panel viability, ATPlite luminescence, 48 h, control line for the selectivity index; series mostly up to 57.5 µM; also: nearly all actives have a fitted effect of over 55% in size
Summary of the method: (§1)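 Cells, 1,000 per well, were allowed to settle for 16 h at 37 C before compound addition. Five concentrations were tested for 48 h, and viability was read by ATPlite luminescence after 15 min at room temperature.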

JEG-3 = assay: as above; details: Gynecologic cancer cell panel viability, ATPlite luminescence, 48 h; series mostly up to 57.5 µM
Summary of the method: as §1

OV90 = assay: as above; details: Gynecologic cancer cell panel viability, ATPlite luminescence, 48 h; series mostly up to 57.5 µM
Summary of the method: as §1

PA-1 = assay: as above; details: Gynecologic cancer cell panel viability, ATPlite luminescence, 48 h; series mostly up to 57.5 µM
Summary of the method: as §1

SKOV3 = assay: as above; details: Gynecologic cancer cell panel viability, ATPlite luminescence, 48 h; series mostly up to 57.5 µM
Summary of the method: as §1

Tov-21-G = assay: as above; details: Gynecologic cancer cell panel viability, ATPlite luminescence, 48 h; series mostly up to 57.5 µM
Summary of the method: as §1

Tov112D = assay: as above; details: Gynecologic cancer cell panel viability, ATPlite luminescence, 48 h; series mostly up to 57.5 µM
Summary of the method: as §1

[1] = Drug repurposing screens with cells derived from glioblastoma tumor samples (AID 1345199); details: GBM patient neurospheres viability, ATP luminescence, 48 h; also: nearly all actives have a fitted effect of over 40% in size; also: potency is read from the fitted curve at half-maximal effect
Summary of the method: (§2)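 Primary testing used CD133+ neurospheres from four GBM patients, seven concentrations, 48 h exposure and ATP-based viability; confirmation added three slower-growing patient lines.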

astro = assay: as above; details: viability, ATP luminescence, 48 h; series mostly up to 45.9 µM
Summary of the method: as §2

[2] = biological target: Nuclear receptor subfamily 1 group I member 2 (Rattus norvegicus) (UniProt Q9R1A7); assay: qHTS assay for small molecule activators of the rat pregnane X receptor (rPXR) signaling pathway (AID 651751; call rule not given here); details: rPXR reporter cells, luciferase (One-Glo), 24 h
Sequence of Nuclear receptor subfamily 1 group I member 2 (Rattus norvegicus) (Q9R1A7 whole entry, looked up): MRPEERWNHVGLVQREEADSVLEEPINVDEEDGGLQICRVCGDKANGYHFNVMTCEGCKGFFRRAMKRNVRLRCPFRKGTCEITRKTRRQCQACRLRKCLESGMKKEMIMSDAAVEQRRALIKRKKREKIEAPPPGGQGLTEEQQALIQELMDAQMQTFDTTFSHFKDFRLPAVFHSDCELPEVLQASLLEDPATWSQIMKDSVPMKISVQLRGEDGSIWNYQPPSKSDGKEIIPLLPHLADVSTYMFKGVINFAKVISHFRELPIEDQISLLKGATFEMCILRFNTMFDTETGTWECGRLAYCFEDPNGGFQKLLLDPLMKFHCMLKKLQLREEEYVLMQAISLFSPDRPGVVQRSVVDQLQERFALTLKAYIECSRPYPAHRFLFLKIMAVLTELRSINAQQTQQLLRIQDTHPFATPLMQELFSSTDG

[3] = qHTS assay for small molecule activators of the human pregnane X receptor (PXR) signaling pathway (AID 720659; call rule not given here)
[4] = at 45.9 µM (top of the series), tumour line B
[5] = at 45.9 µM (top of the series), tumour line D
[6] = at 46.1 µM (top of the series), tumour line C
[7] = at 20 µM (top of the series), tumour line C
[8] = at 21.2 µM (top of the series), tumour line B
[9] = at 21.2 µM (top of the series), tumour line D
[10] = at 21.3 µM (top of the series), tumour line A

Row | SMILES | Potency (Hek293T) | Potency (JEG-3) | Potency (OV90) | Potency (PA-1) | Potency (SKOV3) | Potency (Tov-21-G) | Potency (Tov112D) | activity, negative = cell killing [1, 4] [%] | Potency (astro) | activity, negative = cell killing [1, 5] [%] | activity, negative = cell killing [1, 6] [%] | max response [2] [%] | outcome [3] | activity, negative = cell killing [1, 7] [%] | activity, negative = cell killing [1, 8] [%] | activity, negative = cell killing [1, 9] [%] | Potency ([1]; tumour line A) | Potency ([1]; tumour line D) | activity, negative = cell killing [1, 10] [%] | activity, negative = cell killing ([1]; at 46 µM (top of the series), tumour line A) [%]
1 | C[C@]12CCC(=O)C=C1C=C[C@@H]1[C@@H]2CC[C@@]2(C)[C@H]1CC[C@@]21CCC(=O)O1 | inactive | inactive | inactive | inactive | inactive | inactive | inactive | -20 | inactive |  |  |  |  |  |  |  |  |  |  | 
2 | CN(C)C(=O)Nc1ccc(Cl)c(Cl)c1 | inactive | inactive | inactive | inactive | inactive | inactive | inactive | -10.4 | inactive | -7.69 | -10.1 | 5.92 | inactive |  |  |  |  |  |  | 
3 | CCCCCCCCCCCCCCCCO | inactive | inactive | inactive | inactive | inactive | inactive | inactive | -2.36 |  | 5.55 | 3.59 | 0.781 | inactive |  |  |  |  |  |  | 
4 | CC(C(=O)O)c1cccc(Oc2ccccc2)c1 (configuration not stated) | inactive | inactive | inactive | inactive | inactive | inactive | inactive |  | inactive |  |  |  |  | 4.85 | -4.71 | -19.7 |  |  |  | 
5 | CCCCOC(=O)CC(CC(=O)OCCCC)(OC(C)=O)C(=O)OCCCC | inactive | inactive | inactive | inactive | inactive | inactive | inactive | -5.84 | inactive | -7.23 | -12.4 | 12 |  |  |  |  |  |  |  | 
6 | O=C(O)c1ccc(S(=O)(=O)N(Cl)Cl)cc1 | inactive | inactive | inactive | inactive | inactive | inactive | inactive | -12 | inactive | -8.56 | -26.9 | 3.23 | inactive |  |  |  |  |  |  | 
7 | Cc1cc2c(OCC(CNC(C)(C)C)OC(=O)c3ccccc3)cccc2[nH]1 (configuration not stated) | inactive | inactive | inactive | inactive | inactive | inactive | inactive | -19.3 | inactive | -5.62 | -10.8 |  |  |  |  |  |  |  |  | 
8 | N#C/C(=C1\SCC(c2ccccc2Cl)S1)n1ccnc1 (configuration not stated) | inactive | inactive | inactive | inactive |  | inactive | inactive | -11.6 | inactive | -27.3 | 0.133 |  |  |  |  |  | 10 µM (active) |  |  | 
9 | CC(C)NCC(O)c1ccc2ccccc2c1 (configuration not stated) | inactive | inactive | inactive | inactive |  | inactive | inactive | -12.4 | inactive | -5.15 | -5.59 |  |  |  |  |  |  |  |  | 
10 | CN1CCN(C2=Nc3ccccc3Sc3ccc(Cl)cc32)CC1 | inactive | inactive | inactive |  | inactive | inactive | inactive |  |  |  | -6.22 |  |  |  |  |  | 7.94 µM (active) | 17.8 µM (active) |  | 
11 | CCCN(CCc1cccs1)[C@H]1CCc2c(O)cccc2C1 | inactive | inactive | inactive | inactive |  | inactive | inactive |  | inactive |  |  |  |  |  |  |  |  |  |  | 
12 | CC(C)(C)NC[C@H](O)COc1cccc2c1CCCC2=O | inactive | inactive | inactive | inactive |  | inactive | inactive |  | inactive |  |  |  |  | 5.11 | -13.9 | -6.37 |  |  | -24.3 | 
13 | CCc1oc2ccccc2c1C(=O)c1cc(I)c(O)c(I)c1 | inactive | inactive | inactive | inactive |  | inactive | inactive |  |  |  | -3.24 |  |  |  |  |  |  |  |  | 
14 | O=[N+]([O-])c1cccc(S(=O)(=O)NCCNS(=O)(=O)c2cccc([N+](=O)[O-])c2)c1 | inactive | inactive | inactive | inactive |  | inactive | inactive | -14.3 |  | -9.35 | -36.6 |  |  |  |  |  |  |  |  | 
15 | COc1cc(NS(=O)(=O)c2ccc(N)cc2)ncn1 | inactive | inactive | inactive | inactive |  | inactive | inactive |  | inactive |  |  |  |  | 5.16 | 4.65 | -16.4 |  |  |  | 
16 | COc1cc(C)nc(-n2nc(C)cc2OC)n1 | inactive | inactive | inactive | inactive |  | inactive | inactive |  | inactive |  |  |  |  | 16.5 | 1.89 | -16 |  |  | -15.4 | 
17 | Nc1ccc(S(=O)(=O)NCc2ccccc2)cc1 | inactive | inactive | inactive | inactive |  | inactive | inactive | 0.545 | inactive | -1.8 | -10.5 |  |  |  |  |  |  |  |  | 
18 | CC(=O)NC(=O)c1ccccc1O | inactive | inactive | inactive | inactive |  | inactive | inactive | -6.43 | inactive | -8.37 | -17.7 |  |  |  |  |  |  |  |  | -24.9
